# Experimental data as given in the supplement of paper PMC6555819.
# How the values were obtained:
# Test in all cases: PBM binding z-score (relative to random genomic background probes); higher = stronger binding; sequences stand for … in GC…GCGATTGACAGCGTAGAATGAAGG
# [1] = test system: FXR:RXRa (NR concentration 270 nM, RXRa partner concentration 90 nM)
# Procedure, shortened: (§1)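 For binding z-scores, the reference was random background probes on custom Agilent 4×180K protein-binding microarrays. These arrays were incubated 1 h with ligand-free nuclear receptor dimers in PBS pH 7.4, 2% milk, 0.02% Triton X-100, 1 mM DTT, 0.2 mg/mL BSA and 0.4 mg/ml salmon testes DNA. Fluorescence was scanned after antibody detection of each partner (one per run) and regression-normalized.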
# [2] = test system: LXRa:RXRa (NR concentration 270 nM, RXRa partner concentration 90 nM)
# Procedure, shortened: as §1
# [3] = test system: LXRa homodimer (NR concentration 270 nM)
# Procedure, shortened: as §1
# [4] = test system: LXRb:RXRa (NR concentration 270 nM, RXRa partner concentration 90 nM)
# Procedure, shortened: as §1
# [5] = test system: LXRb homodimer (NR concentration 270 nM)
# Procedure, shortened: as §1
# [6] = test system: PPARa:RXRa (NR concentration 270 nM, RXRa partner concentration 90 nM)
# Procedure, shortened: as §1
# [7] = test system: PPARg:RXRa (NR concentration 180 nM, RXRa partner concentration 90 nM)
# Procedure, shortened: as §1
# [8] = test system: PPARg:RXRa 270nM:90nM, anti-RXR (NR concentration 270 nM, RXRa partner concentration 90 nM)
# Procedure, shortened: as §1
# [9] = test system: PPARg:RXRa 30nM:10nM, anti-RXR (NR concentration 30 nM, RXRa partner concentration 10 nM)
# Procedure, shortened: as §1
# [10] = test system: PPARg:RXRa 90nM:30nM, anti-RXR (NR concentration 90 nM, RXRa partner concentration 30 nM)
# Procedure, shortened: as §1
Sequence,PBM binding z-score [1],PBM binding z-score [2],PBM binding z-score [3],PBM binding z-score [4],PBM binding z-score [5],PBM binding z-score [6],PBM binding z-score [7],PBM binding z-score [8],PBM binding z-score [9],PBM binding z-score [10]
ACTAGCAGGCTAAGTTTGGGTCACTCAAACAAAG,-0.0373,-0.132,-0.315,0.424,-0.557,1.28,-0.0855,0.315,-0.575,-0.155
CCTAGTTGGTCAGGAGGTCGCACACCGGATATGA,1.17,0.794,0.375,0.833,0.0283,1.59,1.06,1.73,0.24,1.19
CAAACTAGGTCACAGAGGTCAAAATCCGTGCGTA,7.3,6.21,6.61,6.41,2.18,6.58,10,7.86,6.44,7.9
TAGCCTAGGTCATTCAGGGGCCAGTAAAGAAAGC,4.75,4.05,0.681,3.17,0.778,3.73,1.61,2.56,0.576,1.76
ATATGTAGGTCACATCCGGGTCATTCAGGCTATG,4.9,5.58,3.31,4.45,1.88,5.8,9.18,7.48,5.41,7.3
TCATTTAGGTAAAGGTGAAAGTCGAACGATATGA,1.18,1.46,-0.167,1.52,0.32,3.21,3.2,4.48,4.39,4.9
TCGAGTAGGTTAGTGGGGGCATTCAGCCAACATA,1.28,1.52,0.619,3.73,6.59,2.68,2.05,3.03,1.76,2.53
AGAACGAGGGCAATGCGTTGATAGCACGGGTGGC,0.0853,0.264,-0.517,-0.19,-0.678,1.3,1.36,0.671,-0.109,0.215
CTGACTGGGGCAAAGGTTACCATACTCAGTACGA,1.83,1.87,-0.166,3.05,-0.352,6.09,11.3,9.42,9.13,10.2
ATAATGAGGTTATACGTAGATCAGGGAAGAAAGT,2.27,2.55,0.45,1.89,0.893,3.42,2.56,2.38,0.895,1.89
CGAACTAGGTCATTGACAGGACAGTGAATAGTAA,4.56,2.89,0.461,2.07,0.0276,4.67,7.66,6.13,3.8,5.54
GGGACGAGGGCAAAGTTGATAGCATCTGTCGACG,1.7,1.11,-0.058,1.41,0.182,3.68,6.58,6.7,5.3,6.62
AACACAGGGTCATCGTAGGCCAGAGTACGCACAG,7.22,6.21,1.53,4.44,0.922,5.84,5.85,5.7,1.96,4.21
TAGCCTAGGTCATGCGGGCCAGTAAAGTGTCGGC,3.65,3.17,-0.0418,1.66,-0.608,3.69,2.07,2.27,-0.0823,1.37
CTACCAAGGTGAACAAGGTCGTTGAATACTATTC,1.52,1.23,0.0934,1.87,-0.659,2.68,1.19,1.39,0.333,0.702
ACTAGCAGGCCAAGGGTCATTCAAGATTAGTCCG,3.35,3.46,1.07,3.3,-0.0105,4.72,7.69,7.28,5.9,7.5
ATCGAAAGGTCGAGGTGCGTATAGAGAAAGGGAA,3.98,3.27,-0.147,2.47,0.277,4.37,2.48,3.13,1.09,2.17
GCTGCTAGGTCAGGTTGGTCAGCAAACGGGTACG,1.13,0.793,-0.389,0.519,-0.114,1.52,0.5,0.829,-0.344,0.0879
AATACAGGGTCATCGTAGGCCATAGTACGCACAG,7.3,6.74,3.23,4.97,1.39,6.02,6.89,6.05,2.98,4.83
GCTATTAGTTGAAAGGGCAGCCGAATGATTCTCG,0.117,0.132,-0.239,0.0989,-0.467,1.69,1.92,3.53,1.46,3.05
TAGCCTAGGTCATTGGCCCAGTATAGTACGCATC,4.84,3.9,1.34,2.45,-0.219,3.53,2.1,2.32,0.439,1.49
ACAGACAGGTGAGTGAAGGTAACTCAGCTGGACG,0.377,0.0321,-0.247,-0.255,-0.625,0.294,0.762,0.0476,-0.138,-0.304
TCTAGCAGGCCAGAGGGTCGCTCAAGAGGTACGG,-2.83,-0.514,-0.98,-0.425,-1.97,0.269,0.213,1.29,1.69,1.37
